Bioassay records deposited in PubChem by National Center for Advancing Translational Sciences (NCATS).
Shown are actives, neighbours in structure and some others; about 3.2% of the full set was active somewhere.
Pol III holo inh: qHTS Assay for Inhibitors of DNA Polymerase III Holoenzyme System | AID 603, 2007 | reconstituted DNA polymerase III holoenzyme replication, biochemical | 71,000 tested, 0.25% active | Potency, µM (titrated, usually from 57.1 µM), inactives show at the top dose activity change, negative = inhibition; also: potency is read from the fitted curve at half-maximal effect; % is scaled to controls: 0 for no effect and ±100 for the full control effect
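Reconstituted *E. coli* holoenzyme (0.35 nM Pol III, 1 nM beta, 154 nM SSB, 2 nM primase) was preincubated with compound for 15 min at RT. Synthesis on 1.4 nM ssM13Gori ran 35 min, then was stopped with PicoGreen/EDTA and read as dsDNA fluorescence.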
HEK293 cAMP ctrl: qHTS Assay for Agonists of the Thyroid Stimulating Hormone Receptor: Activators of Intracellular cAMP Concentrations in Parental HEK 293; Potency, µM (titrated, usually from 57.1 µM), for the others: at the highest dose activation, most hits filed as activators; 73,000 tested, 2.5% active; parental HEK293 CNG cAMP sensor, membrane potential fluorescence; also: potency is read from the fitted curve at half-maximal effect; % of control where 0% means no effect; nearly all actives have a fitted effect of over 55% in size
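Parental HEK 293 cells stably expressing a cAMP-gated CNG channel were loaded with membrane potential dye containing 100 uM RO 20-1724 for 60 min. Compound added for 30 min; depolarization read as fluorescence intensity at 590 nm.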
BRCT inh green: qHTS Assay for Inhibitors of BRCT-Phosphoprotein Interaction (Green Fluorophore) | Breast cancer type 1 susceptibility protein (Homo sapiens), P38398 | BRCA1 BRCT-phosphopeptide binding, green fluorescence polarization | Potency, µM (top dose mostly 76.9 µM), for the others: top-dose activity change, negative = inhibition, hits mostly inhibitors | 75,000 tested, 0.05% active | AID 875, 2007;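 also: potency is read from the fitted curve at half-maximal effect; plate controls were peptide without protein for full effect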
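Compounds were incubated for 12 min at room temperature with a complex of 100 nM fluorescein-tagged pBACH1 decapeptide and 250 nM His-tagged BRCT protein. Buffer was phosphate pH 7.3 with EDTA, DTT and Tween 20. Disruption of binding lowers the polarization signal.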
TSHR agonist: qHTS Assay for Agonists of the Thyroid Stimulating Hormone Receptor; HEK293-CNG-TSHR cells (CNG channel as cAMP sensor), membrane potential dye, cAMP; Potency, µM (doses to about 57.1 µM), without a hit: top-dose activation, actives largely listed as activators; 73,000 tested, 0.48% active; AID 926, 2007; active = well fitted activation curve with a large enough effect in the main read-out, with a control signal flat, not every such curve was filed as active; inconclusive = small, poorly fitted or top-dose-only effect, or a change in a side signal; inactive = no such curve, though single readings can be large or run the other way; % of control where 0% means no effect;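 also: the control signal comes from parental cells without the receptor; potency is read from the fitted curve at half-maximal effect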
Target sequence (P16473 whole entry, looked up): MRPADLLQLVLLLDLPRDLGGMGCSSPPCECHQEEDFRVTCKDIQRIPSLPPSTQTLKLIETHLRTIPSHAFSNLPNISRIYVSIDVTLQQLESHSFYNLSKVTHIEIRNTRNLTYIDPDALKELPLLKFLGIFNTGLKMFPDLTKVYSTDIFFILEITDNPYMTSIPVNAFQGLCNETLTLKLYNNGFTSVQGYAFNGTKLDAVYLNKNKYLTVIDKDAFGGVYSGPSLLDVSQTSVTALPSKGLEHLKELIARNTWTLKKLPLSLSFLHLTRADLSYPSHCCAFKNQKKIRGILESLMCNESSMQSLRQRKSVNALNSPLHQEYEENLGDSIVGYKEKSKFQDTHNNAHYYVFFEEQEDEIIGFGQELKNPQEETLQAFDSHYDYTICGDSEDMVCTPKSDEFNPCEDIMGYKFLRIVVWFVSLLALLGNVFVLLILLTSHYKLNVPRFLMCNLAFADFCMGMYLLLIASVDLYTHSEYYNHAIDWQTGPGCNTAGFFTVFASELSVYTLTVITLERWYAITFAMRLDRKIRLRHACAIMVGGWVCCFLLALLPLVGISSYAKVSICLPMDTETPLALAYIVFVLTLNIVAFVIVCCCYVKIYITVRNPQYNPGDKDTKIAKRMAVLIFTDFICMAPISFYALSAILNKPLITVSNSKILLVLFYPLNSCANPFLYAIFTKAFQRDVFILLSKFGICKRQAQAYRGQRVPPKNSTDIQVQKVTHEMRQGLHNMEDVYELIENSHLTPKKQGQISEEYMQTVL
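HEK 293 cells stably expressing TSHR and a modified CNG channel, with CNG-only parental cells as counterscreen, were preloaded 60 min at room temperature with membrane potential dye containing 100 uM RO 20-1724. Compound exposure was 30 min, and depolarization was read as fluorescence at 590 nm.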
BRCT PPI red: qHTS Assay for Inhibitors of BRCT-Phosphoprotein Interaction (Red Fluorophore); 75,000 tested, 0.03% active; Breast cancer type 1 susceptibility protein (Homo sapiens), P38398; BRCT-phosphopeptide binding, red fluorescence polarization; Potency, µM (top dose mostly 76.9 µM), without a hit: at the highest dose activity change, negative = inhibition, most hits filed as inhibitors; also: % is scaled to controls: 0 for no effect and ±100 for the full control effect
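Fluorescence polarization: 100 nM His-tagged BRCA1 BRCT with 100 nM TAMRA-labelled phospho-BACH1 decapeptide, phosphate buffer pH 7.3 with 150 mM NaCl, DTT, 0.01% Tween 20; 12 min RT. Binding inhibition seen as FP decrease.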
TsaE inh: qHTS Assay for Inhibitors of YjeE; tRNA threonylcarbamoyladenosine biosynthesis protein TsaE (Escherichia coli (strain …; purified YjeE enzyme, qHTS inhibition assay; Potency, µM; 71,000 tested, 0.05% active; AID 605, 2007
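Purified YjeE (10 uM) with BODIPY Texas Red-labeled ADP probe (2 uM); compounds pin-transferred, 15 min at room temperature. Binding inhibition read as decreased fluorescence polarization; ADP titration as control.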
* = called active by the depositor; [ ] = dose if it differs, or a comment. Unless noted, calls follow the shape of the dose curve; as a rule, active = well fitted curve in the direction sought with a large enough effect; inconclusive = small, poorly fitted or top-dose-only effect, or another doubt; inactive = no such curve, though single readings can be large; an effect the other way counts as inactive or inconclusive.

Cc1ccc(-c2cc(C(F)F)n3ncc(C(=O)N4CCN5CCCC5C4)c3n2)cc1 (configuration not stated) was read as Pol III holo inh -2%, HEK293 cAMP ctrl 20µM*, BRCT inh green -2%, TSHR agonist inconclusive, BRCT PPI red 1% and TsaE inh inactive.
Screening O=C(CSc1nnnn1-c1ccccc1)N1CCc2ccccc2C1 returned Pol III holo inh -7%, HEK293 cAMP ctrl 16µM*, BRCT inh green -1%, TSHR agonist inconclusive, BRCT PPI red -2% and TsaE inh inactive.
O=C(CSc1nnc(-c2cccs2)n1Cc1ccco1)Nc1ccc2c(c1)OCO2 was read as Pol III holo inh -2%, HEK293 cAMP ctrl inconclusive, BRCT inh green 2%, TSHR agonist inconclusive, BRCT PPI red -1% and TsaE inh inactive.
Screening Cc1cc(C)n(-c2nc(SCC(=O)NCC3CCCO3)c3c4c(sc3n2)CCCC4)n1 (configuration not stated) returned Pol III holo inh -10%, HEK293 cAMP ctrl 25µM*, BRCT inh green 1%, TSHR agonist inconclusive, BRCT PPI red 1% and TsaE inh inactive.
Screening CCOCCCNC(=O)c1ccc2c(c1)OCO2 returned Pol III holo inh 1%, HEK293 cAMP ctrl 10%, BRCT inh green -2%, TSHR agonist 1%, BRCT PPI red 1% and TsaE inh inactive.
COc1cccc(C(c2nnnn2CCc2ccccc2)N2CCN(c3ccccc3)CC2)c1OC (configuration not stated) was read as Pol III holo inh -3%, HEK293 cAMP ctrl 7.9µM*, BRCT inh green 0%, TSHR agonist inconclusive, BRCT PPI red 0% and TsaE inh inactive.
`CN(C)c1ccc(C(c2ccc(N(C)C)cc2)c2ccc([N+](=O)[O-])cc2)cc1` gave Pol III holo inh 11%[11.4 µM], HEK293 cAMP ctrl inconclusive, BRCT inh green 2%[15.4 µM], TSHR agonist inconclusive, BRCT PPI red -2%[15.4 µM] and TsaE inh inactive.
Cc1occc1-c1nnc(SCC(=O)Nc2ccc(F)cc2)n1Cc1ccccc1 was read as Pol III holo inh -2%, HEK293 cAMP ctrl inconclusive, BRCT inh green -1%, TSHR agonist inconclusive, BRCT PPI red -1% and TsaE inh inactive.
`CC(C)CC(c1nnnn1CC1CCCO1)N1CCN(c2cccc(Cl)c2)CC1` (configuration not stated) gave Pol III holo inh 9%, HEK293 cAMP ctrl 13µM*, BRCT inh green -2%, TSHR agonist inconclusive, BRCT PPI red -1% and TsaE inh inactive.
Cc1ccc(-n2c3c(cc(C(=O)NCc4ccco4)c2=O)C(=O)CC(C)(C)C3)cc1 was read as Pol III holo inh 6%[11.4 µM], HEK293 cAMP ctrl 21%[11.4 µM], BRCT inh green 1%, TSHR agonist 4µM*, BRCT PPI red -3% and TsaE inh inactive.
For CN1CCN(c2ncc3nc(-c4ccccc4)c(=O)n(CCC#N)c3n2)CC1 the results were Pol III holo inh 4%, HEK293 cAMP ctrl inconclusive, BRCT inh green -1%, TSHR agonist inconclusive, BRCT PPI red 0% and TsaE inh inactive.
Screening Cc1cc(C)nc(SCc2nnc(SCc3ccccc3Cl)o2)n1 returned Pol III holo inh -4%, HEK293 cAMP ctrl 20µM*, BRCT inh green -6%, TSHR agonist inconclusive, BRCT PPI red -3% and TsaE inh inactive.
O=C(O)c1c[nH]c2cc(OCc3ccccc3)ccc2c1=O was read as Pol III holo inh -11%[11.4 µM], HEK293 cAMP ctrl 7%[11.4 µM], BRCT inh green 0%[15.4 µM], TSHR agonist 7%[11.4 µM], BRCT PPI red -3%[15.4 µM] and TsaE inh inactive.
Screening Cc1cc(C)n(-c2nnc(C)n2/N=C/c2ccccc2OCc2ccccc2Cl)n1 returned Pol III holo inh -6%[11.4 µM], HEK293 cAMP ctrl 1.3µM*, BRCT inh green 7%, TSHR agonist inconclusive, BRCT PPI red 1% and TsaE inh inactive.
For N#Cc1cccc(-c2nc(NCc3cccnc3)c3ccccc3n2)c1 the results were Pol III holo inh -8%, HEK293 cAMP ctrl -11%, BRCT inh green -1%, BRCT PPI red 0% and TsaE inh inactive.
CCC(C)(C)n1nnnc1C(C(C)C)N1CCN(C)CC1 (configuration not stated) was read as Pol III holo inh 7%, HEK293 cAMP ctrl 13%, BRCT inh green -2%, TSHR agonist 6%, BRCT PPI red 0% and TsaE inh inactive.
`COC(=O)[C@@]1(Cc2ccc(F)cc2)[C@H]2c3cc(C(=O)N4CCCC4)n(Cc4ccc(C(F)(F)F)nc4)c3C[C@H]2CN1C(=O)c1ccccc1` gave Pol III holo inh -16%, HEK293 cAMP ctrl inconclusive, BRCT inh green 17%, TSHR agonist inconclusive, BRCT PPI red 2% and TsaE inh inactive.
O=C(C1CC1)N1CCc2cc(Br)cc(S(=O)(=O)N3CCN(c4ccccn4)CC3)c21 was read as Pol III holo inh 2%, HEK293 cAMP ctrl 16µM*, BRCT inh green 0%, TSHR agonist inconclusive, BRCT PPI red -2% and TsaE inh inactive.
Cc1noc(C)c1CSc1nnc(-c2ccccc2)n1Cc1ccco1 was read as Pol III holo inh -6%, HEK293 cAMP ctrl 16µM*, BRCT inh green -1%, TSHR agonist inconclusive, BRCT PPI red 0% and TsaE inh inactive.
C=CCOc1c(Cl)cc(/C=N/O)cc1OC was read as Pol III holo inh -5%[11.4 µM], HEK293 cAMP ctrl 9%[11.4 µM], BRCT inh green -1%, TSHR agonist 7%[11.4 µM], BRCT PPI red 0% and TsaE inh inactive.
For COc1ccc(CN(C(=O)c2ccco2)c2ccc(Br)cc2)cc1OC the results were Pol III holo inh 2%, HEK293 cAMP ctrl 32µM*, BRCT inh green -2%, TSHR agonist inconclusive, BRCT PPI red -1% and TsaE inh inactive.
`COc1ccccc1C1C=C(c2ccc(C)cc2)Nc2nnnn21` (configuration not stated) gave Pol III holo inh -7%, HEK293 cAMP ctrl 25µM*, BRCT inh green 1%, TSHR agonist inconclusive, BRCT PPI red 0% and TsaE inh inactive.
For COC(=O)[C@@]1(Cc2ccc(OC)cc2)[C@H]2c3cc(C(=O)N(C)C)n(Cc4ccc(S(C)(=O)=O)cc4)c3C[C@H]2CN1C(=O)c1ccccc1 the results were Pol III holo inh -4%, HEK293 cAMP ctrl inconclusive, BRCT inh green 0%, TSHR agonist inconclusive, BRCT PPI red -1% and TsaE inh inactive.
CC1=C(C(=O)OCc2ccccc2)C(C2CCCCC2)NC(=O)N1CCCCCC(=O)O (configuration not stated) was read as Pol III holo inh -8%, HEK293 cAMP ctrl inconclusive, BRCT inh green 1%, TSHR agonist inconclusive, BRCT PPI red 0% and TsaE inh inactive.
